The results in this text go back to PubChem BioAssay (Tox21).

Where “and” joins values, the source holds several entries; their conditions need not be identical. Identical values can stand only once. Records with an inconclusive call do not appear. A structure can be active in one record and inactive in another. Calls of active or inactive are those of the source. The call rests on the fitted dose curve; in most records, active means well fitted curve in the direction sought with a large enough effect in the repeat runs; inconclusive means weak or mixed curves; inactive means no such curve, though single readings can be large; an effect the other way counts as inactive or inconclusive.

The nature of test [1]: A CellTox Green Cytotoxicity Assay to monitor cytotoxicity in HEK293 cells - 32 hour (AID 1224881). Further: nearly all actives have a fitted effect of over 40% in size. Further: potency means the concentration at half of the fitted maximal effect. In a few lines:
(§1)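 Fluorescence from a DNA-binding dye excluded by viable cells was measured repeatedly in the same HEK293 wells (600 cells/well) during continuous compound exposure at 37 C. Each assay gives one read point: 0, 8, 16, 24, 32 or 40 h.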

Test [2] can be described thus: A CellTox Green Cytotoxicity Assay to monitor cytotoxicity in HepG2 cells - 32 hour (AID 1224883). Further: nearly all actives have a fitted effect of over 50% in size. Further: potency means the concentration at half of the fitted maximal effect. In a few lines:
(§2)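 Real-time cytotoxicity: fluorescence of a cell-impermeant cyanine dye binding DNA of dead HepG2 cells, measured repeatedly (0–40 h) during compound exposure at 37 C. Cells seeded 600/well with reagent, dosed after 5 h.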

Test [3] in a line: A CellTox Green Cytotoxicity Assay to monitor cytotoxicity in HEK293 cells - 8 hour (AID 1224884). Further: nearly all actives have a fitted effect of over 35% in size. Further: potency means the concentration at half of the fitted maximal effect. In a few lines:
as §1

Test [4] in a line: qHTS RealTime-Glo MT Cell Viability Assay in HepG2 cells - 16 hour (AID 1224885). Further: nearly all actives have a fitted effect of over 50% in size. In a few lines: (§3)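 Viability was tracked continuously by NanoLuc luminescence from prosubstrate reduced by living HepG2 cells, at successive time points over 40 h of compound exposure. Cells with reagent were preincubated 5 h at 37 °C before compound addition.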
On the technique in general: qHTS replaces the single test concentration by a dilution series.

Test [5] is described as follows: qHTS RealTime-Glo MT Cell Viability Assay in HEK293 cells - 8 hour (AID 1224887). Further: top concentration of the series differs between compounds; nearly all actives have a fitted effect of over 50% in size. The gist of the method: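 Luminescence, which tracks viable cell number through reduction of the prosubstrate to a NanoLuc substrate, was read over continuous 37 C culture. Cells (600/well) were premixed with reagent and rested 5 h before 23 nL of compound in DMSO was pinned.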
A short description of test [6]: A CellTox Green Cytotoxicity Assay to monitor cytotoxicity in HEK293 cells - 16 hour (AID 1224888). Further: nearly all actives have a fitted effect of over 35% in size. The gist of the method:
as §1

The nature of test [7]: qHTS RealTime-Glo MT Cell Viability Assay in HepG2 cells - 0 hour (AID 1224889). Further: nearly all actives have a fitted effect of over 50% in size. The gist of the method:
as §3

Test [8] in a line: A CellTox Green Cytotoxicity Assay to monitor cytotoxicity in HepG2 cells - 8 hour (AID 1224890). Further: nearly all actives have a fitted effect of over 45% in size. The gist of the method:
as §2

Test [9] is described as follows: qHTS RealTime-Glo MT Cell Viability Assay in HEK293 cells - 24 hour (AID 1224886). Further: nearly all actives have a fitted effect of over 50% in size. Further: potency means the concentration at half of the fitted maximal effect. On activity change, negative = cytotoxicity: top concentration of the series differs between compounds. In a few lines:
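Viability tracked continuously by luminescence as live cells reduce a prosubstrate for NanoLuc; HEK293 cells preincubated 5 h, compound-treated at 37 C, and read at 0, 8, 16, 24, 32 and 40 h.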

Test [10] is described as follows: A CellTox Green Cytotoxicity Assay to monitor cytotoxicity in HepG2 cells - 0 hour (AID 1224882). Further: nearly all actives have a fitted effect of over 35% in size. The gist of the method:
as §2
On the % scale 0 is the no-effect control and ±100 the full control effect.

For `Cc1sccc1Br`, the Potency entry in [1], in test [2], in [3], in test [4], in test [5] and in test [6] was “inactive” throughout. In addition, the Potency result in [7] and in [8] was “inactive” in each case.
For the compound `O=c1cc(CO)occ1O`, the Potency result in test [1], in test [2], in test [3], in test [4], in test [5] and in [6] was “inactive” in each case. The Potency entry in test [7] and in test [8] was “inactive” in each case.
For the compound `Cc1cnc(NS(=O)(=O)c2ccc(N)cc2)nc1`, the Potency entry in [1], in [2], in [3], in [4], in [9] and in [5] was “inactive” throughout. The Potency entry in test [6], in [7] and in test [8] was “inactive” in each case.
`CCS(=O)(=O)c1ccc(OC)c(C(=O)OC)c1`: the Potency result in test [10], in test [2], in test [3], in test [4], in test [9] and in test [5] was “inactive” in each case. Also, the Potency result in test [6], in test [7] and in test [8] was “inactive” each time.
On to `C=C(C)CS(=O)(=O)O`, for which the Potency entry in [10], in test [2], in test [3], in test [4], in [9] and in [5] was “inactive” in each case. Also, the Potency result in [6], in test [7] and in test [8] was “inactive” each time.
In the case of `CCOC(=O)c1ccc(C)cc1`, the Potency entry in test [1], in test [2], in test [3], in [5], in test [6] and in test [7] was “inactive” each time. Also, the Potency entry in test [8] was “inactive”.
As to `C[C@](N)(Cc1ccc(O)cc1)C(=O)O`, the cytotoxicity increase in test [1] was 3.03% [at 6.97 µM] (inactive); in test [2] it was -6.04% [at 6.97 µM] (inactive); in [3], 2.1% [at 6.97 µM] (inactive); in test [8], -1.36% [at 6.97 µM] (inactive). Besides, the activity change, negative = cytotoxic in test [4] was -0.0046% [at 6.97 µM] (inactive). Moreover, the results for the activity change, negative = cytotoxicity in test [9], in [5] and in test [7] were 0.918% [at 6.97 µM] (inactive), 3.77% [at 6.97 µM] (inactive) and -5.13% [at 6.97 µM] (inactive), respectively. Moreover, the activity change in [6] was 4.06% [at 6.97 µM, stronger effect = higher value] (inactive).
Regarding `N[C@H]1CN(c2c(F)cc3c(=O)c(C(=O)O)cn(C4C[C@H]4F)c3c2Cl)CC12CC2` (stereo partly specified), the Potency result in test [10], in test [2], in [3], in test [4], in test [9] and in test [5] was “inactive” throughout. Moreover, the Potency entry in test [6], in test [7] and in [8] was “inactive” in each case.
`CC(C)OC(=O)c1ccccc1`: the Potency entry in [1], in test [2], in [3], in [9], in test [5] and in test [6] was “inactive” in each case. Besides, the Potency result in test [7] and in test [8] was “inactive” each time.
For the compound `O=C(O)CNC(=O)c1ccc([N+](=O)[O-])cc1`, the Potency result in test [10], in [2], in test [3], in test [4], in test [9] and in test [5] was “inactive” throughout. In addition, the Potency result in test [6], in test [7] and in test [8] was “inactive” in each case.
For `COc1ccc(CCN(C)CCCC(C#N)(c2cc(OC)c(OC)c(OC)c2)C(C)C)cc1OC` (stereo unspecified), the Potency result in test [1], in test [2], in test [3], in test [4], in [6] and in test [7] was “inactive” in each case. Besides, the Potency result in test [8] was “inactive”. Also, in test [9], the Potency is 21.3 µM (active).
In the case of `Cc1nc2c([nH]1)c(=O)n(C)c(=O)n2Cc1ccco1`, the Potency result in test [1], in [2], in [3], in test [4], in test [9] and in test [5] was “inactive” throughout. In addition, the Potency result in [6], in test [7] and in [8] was “inactive” in each case.
Consider `CC(=O)c1ccccc1O`, for which the Potency entry in [1], in test [2], in [3], in [4], in [9] and in test [5] was “inactive” in each case. Besides, the Potency entry in test [6], in test [7] and in [8] was “inactive” in each case.
As for `CC(C)(O)C#CC(C)(C)O`, the Potency entry in [10], in [2], in [3], in test [4], in test [9] and in [5] was “inactive” in each case. The Potency entry in test [6], in test [7] and in test [8] was “inactive” throughout.
Regarding `C=CCCCCCCCCC=O`, the Potency result in test [10], in [2], in test [3], in [4], in [9] and in test [5] was “inactive” throughout. Besides, the Potency entry in [6], in test [7] and in test [8] was “inactive” throughout.
As for `CCc1cccc2c(CCO)c[nH]c12`, the Potency result in test [1], in test [2], in [3], in test [5], in test [6] and in test [7] was “inactive” in each case. In test [8], the Potency result is “inactive”.
With `CCOC(=O)[C@H](CCc1ccccc1)N[C@@H](C)C(=O)N1[C@H](C(=O)O)C[C@@H]2CCC[C@@H]21`, the Potency entry in test [10], in test [2], in [3], in [4], in test [9] and in test [5] was “inactive” each time. Also, the Potency entry in test [6] and in test [7] was “inactive” each time.
Consider `O=C1NC(=O)[C@@]2(CCOc3ccc(F)cc32)N1`, for which the Potency entry in test [10], in test [2], in test [3], in test [4], in test [9] and in test [5] was “inactive” throughout. Further, the Potency entry in [6], in test [7] and in test [8] was “inactive” throughout.
For `C1OCOCO1`, the Potency entry in [1], in test [2], in test [3], in test [4], in test [5] and in [6] was “inactive” in each case. Besides, the Potency entry in [7] and in [8] was “inactive” each time.
With `O=c1n(CCO)c(=O)n(CCO)c(=O)n1CCO`, the Potency entry in test [1] is “inactive and 38.9 µM (active)”; in test [2], “inactive and 38.9 µM (active)”; in [3], “inactive and 43.6 µM (active)”. Besides, the Potency entry in test [4], in test [9], in test [5] and in test [7] was “inactive” in each case.
`C=CCS(=O)(=O)O`: the Potency entry in test [10], in test [2], in test [3], in [4], in [9] and in test [5] was “inactive” each time. Moreover, the Potency entry in [6] and in test [7] was “inactive” each time.
